AmpC inh no detg: blocks E. coli AmpC beta-lactamase in detergent-free assay; P00811; AmpC nitrocefin hydrolysis, absorbance 480 nm, 0.0001% Triton; Potency, µM (titrated, usually from 57.1 µM), for the others: at the highest dose activity change, negative = inhibition, actives largely listed as inhibitors; 330,000 tested, 0.52% active; AID 485341;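 also: potency is read from the fitted curve at half-maximal effect; plate controls were no compound for no effect and no enzyme for full effect; nearly all actives have a fitted effect of over 20% in size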
Target sequence (P00811 whole entry, looked up): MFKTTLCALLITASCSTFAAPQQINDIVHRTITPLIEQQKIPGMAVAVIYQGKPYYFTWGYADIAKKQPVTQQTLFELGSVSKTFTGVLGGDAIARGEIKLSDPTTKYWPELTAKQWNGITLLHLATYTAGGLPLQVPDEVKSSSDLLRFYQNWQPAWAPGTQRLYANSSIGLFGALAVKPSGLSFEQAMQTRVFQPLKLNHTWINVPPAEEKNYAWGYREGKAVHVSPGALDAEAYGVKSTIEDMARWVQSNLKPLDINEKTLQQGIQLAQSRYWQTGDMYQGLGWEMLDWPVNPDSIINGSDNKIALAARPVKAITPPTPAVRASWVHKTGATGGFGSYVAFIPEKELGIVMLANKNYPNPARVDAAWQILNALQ
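20 mM phosphate pH 7.0 + 0.01% (detergent screen) or 0.0001% Triton X-100; 5.3 nM AmpC reagent; cpd preinc 15 min RT; nitrocefin (800 uM stock) to start; A480 q20 s × 4 min; Activity was normalised to no-enzyme and no-compound control wells.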
NS1 inh: influenza NS1 inhibition; Potency, µM (top dose mostly 46.1 µM), for inactives: at the top dose activity, positive = more growth; 270,000 tested, 0.4% active; calls by dose curve; also: potency is read from the fitted curve at half-maximal effect; actives are rising curves; nearly all actives have a fitted effect of over 50% in size
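A cell-based growth assay was used: compounds that relieve NS1-induced slow growth of budding yeast raise OD600. Assay medium was yeast nitrogen base with ammonium sulphate and -URA supplement, pH 6.0, with 2% galactose.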
SARS PLpro yeast-1: SARS-CoV PLP inhibition in yeast; 330,000 tested, 0.19% active; Potency, µM (highest dose often 32.9 µM), without a hit: top-dose activity, positive = growth rescue, usual class: activators; S. cerevisiae expressing SARS-CoV PLpro, growth rescue; AID 485353; calls by dose curve; also: potency is read from the fitted curve at half-maximal effect; 0% is about no effect; nearly all actives have a fitted effect of over 55% in size
AmpC detergent: blocks E. coli AmpC beta-lactamase in detergent assay. P00811. 370,000 tested, 0.041% active. AmpC hydrolysis of nitrocefin, absorbance 480 nm, 0.01% Triton. Potency, µM (top dose mostly 114 µM), inactives show at the highest dose activity change, negative = inhibition, most hits filed as inhibitors;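 also: potency is read from the fitted curve at half-maximal effect; 0% = no-compound wells and -100% = no-enzyme wells; nearly all actives have a fitted effect of over 25% in size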
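20 mM phosphate pH 7.0 + 0.01% (detergent screen) or 0.0001% Triton X-100; 5.3 nM AmpC reagent; cpd preinc 15 min RT; nitrocefin (800 uM stock) to start; A480 q20 s × 4 min; Activity was normalised to no-enzyme and no-compound control wells.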
FBPA Giardia inh: inhibitors of Giardia lamblia fructose-1,6-bisphosphate aldolase | A8B2U2 | purified Giardia FBPA | Potency, µM (highest dose often 59.6 µM), without a hit: at the highest dose activity, negative = inhibition, actives largely listed as inhibitors | 290,000 tested, 0.71% active | AID 2451; also: potency is read from the fitted curve at half-maximal effect; % is scaled to controls: 0 for no effect and ±100 for the full control effect; nearly all actives have a fitted effect of over 55% in size
Target sequence (A8B2U2 whole entry, looked up): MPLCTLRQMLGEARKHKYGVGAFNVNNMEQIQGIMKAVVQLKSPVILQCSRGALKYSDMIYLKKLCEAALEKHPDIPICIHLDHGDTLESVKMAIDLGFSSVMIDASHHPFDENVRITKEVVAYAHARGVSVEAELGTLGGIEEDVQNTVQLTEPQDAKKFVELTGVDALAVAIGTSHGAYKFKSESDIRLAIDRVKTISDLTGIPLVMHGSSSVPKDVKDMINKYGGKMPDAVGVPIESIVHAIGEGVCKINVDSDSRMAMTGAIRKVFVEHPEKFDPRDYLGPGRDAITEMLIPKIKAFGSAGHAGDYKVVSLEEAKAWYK
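40 nM FBPA preincubated 10 min at RT with compound (up to 57.5 uM final), then substrate plus GAPDH/TPI/NAD/arsenate coupling and diaphorase/resazurin added. Fluorescence read after 20 min at RT, 525/598 nm.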
SARS PLpro yeast-2: Validates SARS-CoV PLpro inhibitor hits in yeast | shares compounds with SARS PLpro yeast-1 | 1,000 tested, 19% active | yeast expressing SARS-CoV PLpro, growth phenotype rescue | calls only; call rule not given here
* hit, by the source's call; i = inactive; ? = inconclusive; / = no result given; + = active, no number. Shown are actives, neighbours in structure and some others; about 1.4% of the full set was active somewhere. Unless noted, calls follow the shape of the dose curve; as a rule, active = well fitted curve in the direction sought with a large enough effect; inconclusive = small, poorly fitted or top-dose-only effect, or another doubt; inactive = no such curve, though single readings can be large; an effect the other way counts as inactive or inconclusive.

SMILES | AmpC inh no detg | NS1 inh | SARS PLpro yeast-1 | AmpC detergent | FBPA Giardia inh | SARS PLpro yeast-2
CC(C)C(c1nnnn1C1CCCC1)N1CCOCC1 (stereo not given) | -7% | -6% | 8% | 5% | -2% | /
COc1ccccc1Nc1cc(C)nc(Nc2ccccc2OC)n1 | 31% | / | -2% | 0% | / | /
O=C(NN=Cc1ccc(O)cc1O)c1ccccc1NS(=O)(=O)c1cccs1 | -35% | / | 1.1µM* | / | / | i
COc1ccc(-c2nc3cnc(N4CCOCC4)nc3n(C)c2=O)cc1 | / | / | / | / | 14% | /
CCOC(=O)C1CCN(C(=O)CN(c2cc(Cl)ccc2OC)S(=O)(=O)c2ccccc2)CC1 | 130% | 3% | ? | -4% | / | i
O=C(Nc1cc(Cl)cc(Cl)c1)C(NCCO)c1ccccc1 (stereo not given) | -18% | -3% | ? | -1% | ? | i
O=S(=O)(NCCc1csc(-c2cccnc2)n1)c1ccc2c(c1)OCCO2 | -19% | -12% | ? | ? | 5% | i
CCCNC(=O)c1cnn(-c2ccc(C)c(C)c2)c1C1CCN(C(=O)OC(C)(C)C)CC1 | / | / | / | -1% | / | /
CN(C)c1cc[n+](CC(=O)Nc2cc(C(F)(F)F)ccc2Cl)cc1 | -1% | 0% | ? | -12% | -1% | i
C/C(=N\NC(=S)NC1CCCCC1)c1ccc(C#N)cc1 | -23% | 11% | 16µM* | -14% | -20% | +
Cc1nn(C(C)C(=O)Nc2ccc3c(c2)OCO3)c(C)c1[N+](=O)[O-] (stereo not given) | -23% | 1% | 0% | -4% | -9% | /
COc1ccc2cc(C(=O)N/N=C/c3sc4ccccc4c3O)ccc2c1 | -30% | 14% | 5µM* | ? | ? | +
COc1ccc(S(=O)(=O)N(CCc2ccccc2)CC(=O)O)cc1Cl | -10% | -6% | ? | -3% | 12% | i
O=C(NCC(=O)N(c1ccccc1)C(C(=O)NC1CCCCC1)c1cccnc1)c1cccs1 (stereo not given) | -4% | ? | 0% | 5% | 2% | /
NC(=S)N/N=C/c1ccc(C(F)(F)F)cc1 | -20% | -68% | ? | -10% | ? | /
CCOc1ccccc1CNC(=O)CCNC(=O)Cn1ccc2ccccc2c1=O | -2% | 3% | ? | -1% | 2% | i
CC(/C=N/Nc1nc(C)cc(C)n1)=C\c1ccc(C(C)C)cc1 | 1% | 8% | 11µM* | ? | -12% | +
O=C1CC[C@@]2(O)[C@H]3Cc4ccc(O)c5c4[C@@]2(CCN3CC2CC2)[C@H]1O5 | -7% | 1% | ? | -12% | -7% | i
CCC(=O)N1CCC2(CC1)Oc1ccc(F)cc1C(=O)C21CC(c2ccccc2)=NO1 (stereo not given) | 174% | -3% | -1% | 2% | 4% | /
O=C(CSc1nc2nn(-c3ccccc3)c(=O)c-2c2n1CCCCC2)Nc1ccc(F)cc1F | -11% | / | -1% | -2% | / | /
Cc1nc2c3ccccc3n(CC(=O)c3ccc(F)cc3)c(=O)n2n1 | -12% | 1% | 2% | -9% | 1% | /
N#CN(CC(N)=O)c1nc(N2CCCCC2)nc(N2CCCCC2)n1 | -5% | 2% | ? | -3% | 3% | i
CC(=O)Nc1nonc1NC(C)=O | 116% | ? | 1% | ? | 1% | /
O=C(CSc1nc2nn(-c3ccccc3)c(=O)c-2c2n1CCCCC2)c1ccc(O)c(O)c1 | -44% | / | 7.1µM* | 0% | / | i
CCC(=O)NC(c1ccc(C)cc1)c1cc(Cl)c2cccnc2c1O (stereo not given) | -16% | / | ? | / | / | /
SMILES | AmpC inh no detg | NS1 inh | SARS PLpro yeast-1 | AmpC detergent | FBPA Giardia inh | SARS PLpro yeast-2
O=C(CC1Sc2ccccc2NC1=O)c1ccc(Br)cc1 (stereo not given) | -28% | 29% | -2% | -2% | -3% | /
CCCCCNC(=O)C1CCC(Cn2c(=O)c3sccc3n(CC(=O)N3CCCC3)c2=O)CC1 (stereo not given) | / | / | / | 14% | / | /
COc1ccc(C(C)NC(=O)c2ccccc2Cl)cc1OC (stereo not given) | -13% | -10% | 11µM* | 2% | 3% | +
O=C(CSCc1cccc(Br)c1)NC1CC1 | -14% | 20% | ? | -12% | 1% | i
Cc1cccc(NC(=S)NNC(=O)COc2ccc(Cl)cc2Cl)c1 | -25% | 21% | 10µM* | -7% | ? | +
Nc1ccc2oc(-c3ccccc3Cl)nc2c1 | -30% | ? | 14µM* | -1% | -6% | i
COc1ccc2c(Cl)c(C(=O)NCCCn3ccnc3)sc2c1Cl | -3% | 0% | 1% | -3% | 12% | /
S=c1[nH]nc(-c2ccncc2)n1/N=C/c1ccccc1 | -23% | 17% | ? | -5% | 6% | i
CC(C)C1Oc2ccccc2N(CC(=O)N(Cc2ccccn2)CC2CCCO2)C1=O (stereo not given) | 91% | -4% | 1.8µM* | ? | 3% | i
O=C(CC1SC(N2CCCCC2)=NC1=O)Nc1cccc(C(=O)Nc2ncccc2O)c1 (stereo not given) | -19% | / | ? | ? | / | i
COc1ccc(CCNC(=O)CCCN2C(=O)c3ccccc3C2=O)cc1OC | 9% | 6% | 7% | -11% | 1% | /
O=C(C1=C(O)C(=O)N(CCCN2CCOCC2)C1c1ccncc1)c1cc2ccccc2o1 (stereo not given) | -36% | -11% | 13µM* | ? | 5% | +
COC(=O)c1ccccc1NC(=O)CN(c1ccccc1OC)S(C)(=O)=O | / | / | / | 1% | / | /
Cc1cscn1 | -12% | / | ? | 4% | / | i
CCc1cccc(CC)c1NC(=S)/C(=C(\[O-])c1ccc(Cl)s1)[n+]1ccccc1 | -37% | / | 1% | ? | ? | /
Cn1c(=O)c2c(ncn2CC(=O)N2CCCCCC2)n(C)c1=O | -10% | -2% | -1% | -1% | -1% | /
CCNS(=O)(=O)c1ccc(NC(=S)NCc2ccco2)cc1 | -23% | 3% | -1% | -7% | -6% | /
Cc1c(NC(=O)C2CCN(S(=O)(=O)c3ccc(Cl)cc3)CC2)c(=O)n(-c2ccccc2)n1C | -8% | -4% | 0% | 0% | / | /
CCOC(=O)c1c(-c2ccc(OC)cc2)csc1/N=C/C1=C(O)CCCC1=O | -24% | 27% | ? | -6% | -14% | i
COC(=O)CNC(c1ccccc1)c1cc(C)ccc1NC(=O)c1cccc(Cl)c1 (stereo not given) | -22% | -37% | ? | -9% | 0% | i
CC(CNC(=O)c1ccc(NC2=NC3CS(=O)(=O)CC3S2)cc1)c1ccccc1 (stereo not given) | -12% | -7% | -5% | -4% | -12% | /
